34 compounds from PubChem BioAssay (EPA / NIEHS) can be followed below.

The structures appear in SMILES notation. Active and inactive are the calls of the source. The calls were made as follows: active = hit-call score of the fitted dose curve at least 0.9, where 1 is the maximum; inactive = score below 0.9.

In one experiment the target is Bile acid receptor (Homo sapiens) (UniProt Q96RI1). The experiment can be described thus: ATG_IR1_CIS: Attagene CIS-FACTORIAL HepG2 Assay for human Nuclear Receptor Subfamily 1 Group H Member 4 (NR1H4), IR1 submotif (AID 2282946). To be noted: IR1 reporter transcription, actives raise or lower the signal. In outline: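 Cells (human HepG2) carry transiently transfected cis-promoter reporter transcription units. Compounds are incubated 24 h, total RNA is reverse-transcribed and amplified, and labelled fragments are resolved by capillary electrophoresis. Curves use DMSO as baseline.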
Bile acid receptor (Homo sapiens), sequence (Q96RI1 whole entry, looked up, the tested form may be a part): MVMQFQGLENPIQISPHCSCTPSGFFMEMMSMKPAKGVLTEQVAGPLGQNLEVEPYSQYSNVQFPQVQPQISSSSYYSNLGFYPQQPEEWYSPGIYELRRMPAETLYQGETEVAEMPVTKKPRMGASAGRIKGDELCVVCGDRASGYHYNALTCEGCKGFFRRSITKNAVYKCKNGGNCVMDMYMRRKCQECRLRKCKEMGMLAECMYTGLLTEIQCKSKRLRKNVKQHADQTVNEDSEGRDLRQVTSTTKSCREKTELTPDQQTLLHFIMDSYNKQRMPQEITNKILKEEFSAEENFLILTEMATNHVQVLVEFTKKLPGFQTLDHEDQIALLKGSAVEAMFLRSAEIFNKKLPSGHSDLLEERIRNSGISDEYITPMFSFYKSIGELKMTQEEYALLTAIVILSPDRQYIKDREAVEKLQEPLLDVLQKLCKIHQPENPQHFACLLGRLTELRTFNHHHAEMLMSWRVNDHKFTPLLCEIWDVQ
In the case of `NC(=O)C(F)(F)C(F)(F)C(F)(F)C(F)(F)F`, the compound was classed as inactive.

With `O=P(O)(O)OCCC(F)(F)C(F)(F)C(F)(F)C(F)(F)C(F)(F)C(F)(F)F`, the outcome was inactive.

Consider `CC(=O)Nc1ccc(N=Nc2cc(C)ccc2O)cc1`, for which the compound was called inactive.

Regarding `CCCCCCC(C)OC(=O)CCCCC(=O)OC(C)CCCCCC` (stereo unspecified), the compound was called inactive.

Take `CC(Cc1ccc(O)c(O)c1)C(C)Cc1ccc(O)c(O)c1` (stereo unspecified): the outcome was inactive.

For `FC(F)(F)C(F)(F)C(F)(F)C(F)(F)C(F)(F)C(F)(F)C(F)(F)C(F)(F)CCS`, the outcome was inactive.

With `FC(F)(Br)C(F)(F)C(F)(F)C(F)(F)C(F)(F)C(F)(F)Br`, the compound was called inactive.

With `OCC(F)(F)C(F)(F)C(F)(F)C(F)(F)C(F)(F)C(F)F`, the result was inactive.

As for `COC(=O)CCC(F)(F)C(F)(F)C(F)(F)C(F)(F)F`, the compound was classed as inactive.

In the case of `FC(F)(F)C(F)(F)C(F)(F)N(C(F)(F)C(F)(F)C(F)(F)F)C(F)(F)C(F)(F)C(F)(F)F`, the outcome was inactive.

As for `FC(F)(F)C(F)(F)C(F)(F)C(F)(F)C(F)(F)C(F)(F)C(F)(F)C(F)(F)F`, the call was inactive.

The AC50 is the concentration at which the activity in the assay is half-maximal. Regarding `c1ccc(-c2ccccc2-c2ccccc2)cc1`, the AC50 was 27.1 µM (active).

As to `CCO[Si](CCC(F)(F)C(F)(F)C(F)(F)C(F)(F)C(F)(F)C(F)(F)F)(OCC)OCC`, the result was inactive.

For the compound `FC(F)(I)C(F)(F)C(F)(F)C(F)(F)I`, the compound was called inactive.

As to `CCCCCCCCC(F)(F)C(F)(F)C(F)(F)C(F)(F)C(F)(F)C(F)(F)F`, the compound was called inactive.

In the case of `FC(F)(F)C(F)(F)CNCC(F)(F)C(F)(F)F`, the compound was called inactive.

For `CC/C=C\CCOC(=O)c1ccccc1`, the compound was classed as inactive.

For the compound `O=S(=O)(OCCOC(F)(F)F)C(F)(F)F`, the call was inactive.

For the compound `O=S(=O)(O)c1ccc2ccccc2c1`, the compound was classed as inactive.

Turning to `Cc1cccc(N(C)C)c1`, the result was inactive.

In the case of `FC(F)(F)C(F)(F)C(F)(F)CI`, the result was inactive.

Regarding `O=C(O)C(F)(OC(F)(F)C(F)(OC(F)(F)C(F)(OC(F)(F)C(F)(F)C(F)(F)F)C(F)(F)F)C(F)(F)F)C(F)(F)F` (stereo unspecified), the result was inactive.

On to `Nc1ccc(Oc2cccc(Oc3ccc(N)cc3)c2)cc1`, for which the AC50 was 24.6 µM (active).

With `FC(F)(F)C(F)(F)C(F)(F)C(F)(F)C(F)(F)C(F)(F)CCS`, the compound was called inactive.

In the case of `C=C(C)C(=O)OCC(F)(F)C(F)(F)C(F)(F)F`, the compound was called inactive.

As to `COC(OC(C)=O)c1ccccc1` (stereo unspecified), the compound was called inactive.

Turning to `FC(F)(F)C(F)(F)C(F)(F)C(F)(F)C(F)(F)CCI`, the outcome was inactive.

Regarding `Nc1ccc([N+](=O)[O-])cc1O`, the compound was classed as inactive.

Consider `C#C[C@]1(O)CC[C@H]2[C@@H]3CCc4cc(OC)ccc4[C@H]3CC[C@@]21C`, for which the call was inactive.

As to `CC(C)=CCCC(C)CCOC(=O)C(C)C` (stereo unspecified), the call was inactive.

In the case of `OCC(F)(F)C(F)(F)C(F)(F)C(F)F`, the call was inactive.

In the case of `CC(CCl)OP(=O)(OC(C)CCl)OC(C)CCl` (stereo unspecified), the result was inactive.

In the case of `CC(C)OC(=O)c1ccccc1C(=O)OC(C)C`, the result was inactive.

With `FC(F)(F)C(F)(F)C(F)(F)C(F)(F)C(F)(F)C(F)(F)CC1CO1` (stereo unspecified), the result was inactive.

Test system in the next experiment: not listed separately
The experiment can be described thus: ATG_GRE_CIS: Attagene CIS-FACTORIAL HepG2 Assay for human Glucocorticoid Response Elements (GRE) (AID 2282947). The conditions noted are these: HepG2 GRE cis-reporter, Attagene multiplex mRNA; actives raise or lower the signal. In outline: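 Transient MRTU transfection of human HepG2 liver cells; cis-regulated reporters report endogenous factors. 24 h dosing → RNA isolation → RT-PCR → 6-FAM primer extension → HpaI cut → CE fragment analysis. Bidirectional fit, DMSO negative control.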
As to `NC(=O)C(F)(F)C(F)(F)C(F)(F)C(F)(F)F`, the compound was classed as inactive.

As to `CCCCCCC(C)OC(=O)CCCCC(=O)OC(C)CCCCCC` (stereo unspecified), the outcome was inactive.

Consider `FC(F)(Br)C(F)(F)C(F)(F)C(F)(F)C(F)(F)C(F)(F)Br`, for which the outcome was inactive.

On to `COC(=O)CCC(F)(F)C(F)(F)C(F)(F)C(F)(F)F`, for which the result was inactive.

In the case of `FC(F)(F)C(F)(F)C(F)(F)N(C(F)(F)C(F)(F)C(F)(F)F)C(F)(F)C(F)(F)C(F)(F)F`, the call was inactive.

On to `FC(F)(F)C(F)(F)C(F)(F)C(F)(F)C(F)(F)C(F)(F)C(F)(F)C(F)(F)F`, for which the outcome was inactive.

With `c1ccc(-c2ccccc2-c2ccccc2)cc1`, the compound was called inactive.

On to `CCO[Si](CCC(F)(F)C(F)(F)C(F)(F)C(F)(F)C(F)(F)C(F)(F)F)(OCC)OCC`, for which the call was inactive.

As to `CCCCCCCCC(F)(F)C(F)(F)C(F)(F)C(F)(F)C(F)(F)C(F)(F)F`, the compound was called inactive.

As to `FC(F)(F)C(F)(F)CNCC(F)(F)C(F)(F)F`, the result was inactive.

Take `O=S(=O)(OCCOC(F)(F)F)C(F)(F)F`: the call was inactive.

Consider `Cc1cccc(N(C)C)c1`, for which the compound was called inactive.

For the compound `FC(F)(F)C(F)(F)C(F)(F)CI`, the call was inactive.

For `Nc1ccc(Oc2cccc(Oc3ccc(N)cc3)c2)cc1`, the half-maximal activity concentration (AC50) was 181 µM (active).

On to `FC(F)(F)C(F)(F)C(F)(F)C(F)(F)C(F)(F)C(F)(F)CCS`, for which the outcome was inactive.

With `C=C(C)C(=O)OCC(F)(F)C(F)(F)C(F)(F)F`, the result was inactive.

For the compound `Nc1ccc([N+](=O)[O-])cc1O`, the result was inactive.

Regarding `C#C[C@]1(O)CC[C@H]2[C@@H]3CCc4cc(OC)ccc4[C@H]3CC[C@@]21C`, the outcome was inactive.

On to `CC(C)=CCCC(C)CCOC(=O)C(C)C` (stereo unspecified), for which the compound was called inactive.

On to `OCC(F)(F)C(F)(F)C(F)(F)C(F)F`, for which the compound was classed as inactive.

On to `CC(CCl)OP(=O)(OC(C)CCl)OC(C)CCl` (stereo unspecified), for which the result was inactive.

Regarding `CC(C)OC(=O)c1ccccc1C(=O)OC(C)C`, the compound was classed as inactive.

Turning to `FC(F)(F)C(F)(F)C(F)(F)C(F)(F)C(F)(F)C(F)(F)CC1CO1` (stereo unspecified), the result was inactive.

Test system in another experiment: not listed separately
The experiment can be described thus: ATG_ISRE_CIS: Attagene CIS-FACTORIAL HepG2 Assay for human Interferon Regulatory Factor 1 (IRF1) binding to an Interferon-Stimulated Response Element (ISRE) (AID 2282948). To be noted: HepG2 ISRE cis-reporter (Attagene), mRNA transcription readout; actives raise or lower the signal. In outline:
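Transfected HepG2 (multiple reporter transcription units, cis elements) dosed 24 h. RNA → oligo(dT) RT → PCR → 6-FAM primer extension → HpaI → CE. DMSO = negative control/baseline.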
For the compound `NC(=O)C(F)(F)C(F)(F)C(F)(F)C(F)(F)F`, the compound was classed as inactive.

On to `O=P(O)(O)OCCC(F)(F)C(F)(F)C(F)(F)C(F)(F)C(F)(F)C(F)(F)F`, for which the result was inactive.

`CC(=O)Nc1ccc(N=Nc2cc(C)ccc2O)cc1`: the result was inactive.

With `CCCCCCC(C)OC(=O)CCCCC(=O)OC(C)CCCCCC` (stereo unspecified), the call was inactive.

For `CC(Cc1ccc(O)c(O)c1)C(C)Cc1ccc(O)c(O)c1` (stereo unspecified), the result was inactive.

For `FC(F)(F)C(F)(F)C(F)(F)C(F)(F)C(F)(F)C(F)(F)C(F)(F)C(F)(F)CCS`, the compound was called inactive.

For the compound `FC(F)(Br)C(F)(F)C(F)(F)C(F)(F)C(F)(F)C(F)(F)Br`, the compound was called inactive.

`OCC(F)(F)C(F)(F)C(F)(F)C(F)(F)C(F)(F)C(F)F`: the compound was classed as inactive.

As for `COC(=O)CCC(F)(F)C(F)(F)C(F)(F)C(F)(F)F`, the compound was called inactive.

As for `FC(F)(F)C(F)(F)C(F)(F)N(C(F)(F)C(F)(F)C(F)(F)F)C(F)(F)C(F)(F)C(F)(F)F`, the outcome was inactive.

`FC(F)(F)C(F)(F)C(F)(F)C(F)(F)C(F)(F)C(F)(F)C(F)(F)C(F)(F)F`: the result was inactive.

In the case of `c1ccc(-c2ccccc2-c2ccccc2)cc1`, the AC50 was 100 µM (active).

For the compound `CCO[Si](CCC(F)(F)C(F)(F)C(F)(F)C(F)(F)C(F)(F)C(F)(F)F)(OCC)OCC`, the compound was called inactive.

As to `FC(F)(I)C(F)(F)C(F)(F)C(F)(F)I`, the outcome was inactive.

`CCCCCCCCC(F)(F)C(F)(F)C(F)(F)C(F)(F)C(F)(F)C(F)(F)F`: the outcome was inactive.

Take `FC(F)(F)C(F)(F)CNCC(F)(F)C(F)(F)F`: the call was inactive.

`CC/C=C\CCOC(=O)c1ccccc1`: the outcome was inactive.

With `O=S(=O)(OCCOC(F)(F)F)C(F)(F)F`, the compound was classed as inactive.

Turning to `O=S(=O)(O)c1ccc2ccccc2c1`, the result was inactive.

Turning to `Cc1cccc(N(C)C)c1`, the compound was classed as inactive.

`FC(F)(F)C(F)(F)C(F)(F)CI`: the compound was called inactive.

Consider `O=C(O)C(F)(OC(F)(F)C(F)(OC(F)(F)C(F)(OC(F)(F)C(F)(F)C(F)(F)F)C(F)(F)F)C(F)(F)F)C(F)(F)F` (stereo unspecified), for which the compound was classed as inactive.

As for `Nc1ccc(Oc2cccc(Oc3ccc(N)cc3)c2)cc1`, the half-maximal activity concentration (AC50) is 24.7 µM (active).

Turning to `FC(F)(F)C(F)(F)C(F)(F)C(F)(F)C(F)(F)C(F)(F)CCS`, the call was inactive.

`C=C(C)C(=O)OCC(F)(F)C(F)(F)C(F)(F)F`: the compound was classed as inactive.

In the case of `COC(OC(C)=O)c1ccccc1` (stereo unspecified), the result was inactive.

Consider `FC(F)(F)C(F)(F)C(F)(F)C(F)(F)C(F)(F)CCI`, for which the result was inactive.

`Nc1ccc([N+](=O)[O-])cc1O`: the call was inactive.

As for `C#C[C@]1(O)CC[C@H]2[C@@H]3CCc4cc(OC)ccc4[C@H]3CC[C@@]21C`, the outcome was inactive.

Turning to `CC(C)=CCCC(C)CCOC(=O)C(C)C` (stereo unspecified), the outcome was inactive.

As to `OCC(F)(F)C(F)(F)C(F)(F)C(F)F`, the compound was classed as inactive.

For the compound `CC(CCl)OP(=O)(OC(C)CCl)OC(C)CCl` (stereo unspecified), the outcome was inactive.

For `CC(C)OC(=O)c1ccccc1C(=O)OC(C)C`, the outcome was inactive.

`FC(F)(F)C(F)(F)C(F)(F)C(F)(F)C(F)(F)C(F)(F)CC1CO1` (stereo unspecified): the compound was classed as inactive.
